# In all, about 310,000 compounds went through this assay and about 14,000 (4.5%) showed an effect of 50% or more. Effects have a minus sign here. The list comes from a sample in which strong results are over-represented; it also holds similar structures and randomly drawn compounds.
# Molecular target: human ether-à-go-go-related gene (hERG) potassium channel (human, UniProt Q12809)
# Assay: primary screen, population patch clamp on CHO cells stably expressing hERG; higher = less effect of the substance
# 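Also: peak tail current of the secondary pulse compared with the same well before compound.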
# human ether-à-go-go-related gene (hERG) potassium channel, sequence (Q12809 whole entry, looked up): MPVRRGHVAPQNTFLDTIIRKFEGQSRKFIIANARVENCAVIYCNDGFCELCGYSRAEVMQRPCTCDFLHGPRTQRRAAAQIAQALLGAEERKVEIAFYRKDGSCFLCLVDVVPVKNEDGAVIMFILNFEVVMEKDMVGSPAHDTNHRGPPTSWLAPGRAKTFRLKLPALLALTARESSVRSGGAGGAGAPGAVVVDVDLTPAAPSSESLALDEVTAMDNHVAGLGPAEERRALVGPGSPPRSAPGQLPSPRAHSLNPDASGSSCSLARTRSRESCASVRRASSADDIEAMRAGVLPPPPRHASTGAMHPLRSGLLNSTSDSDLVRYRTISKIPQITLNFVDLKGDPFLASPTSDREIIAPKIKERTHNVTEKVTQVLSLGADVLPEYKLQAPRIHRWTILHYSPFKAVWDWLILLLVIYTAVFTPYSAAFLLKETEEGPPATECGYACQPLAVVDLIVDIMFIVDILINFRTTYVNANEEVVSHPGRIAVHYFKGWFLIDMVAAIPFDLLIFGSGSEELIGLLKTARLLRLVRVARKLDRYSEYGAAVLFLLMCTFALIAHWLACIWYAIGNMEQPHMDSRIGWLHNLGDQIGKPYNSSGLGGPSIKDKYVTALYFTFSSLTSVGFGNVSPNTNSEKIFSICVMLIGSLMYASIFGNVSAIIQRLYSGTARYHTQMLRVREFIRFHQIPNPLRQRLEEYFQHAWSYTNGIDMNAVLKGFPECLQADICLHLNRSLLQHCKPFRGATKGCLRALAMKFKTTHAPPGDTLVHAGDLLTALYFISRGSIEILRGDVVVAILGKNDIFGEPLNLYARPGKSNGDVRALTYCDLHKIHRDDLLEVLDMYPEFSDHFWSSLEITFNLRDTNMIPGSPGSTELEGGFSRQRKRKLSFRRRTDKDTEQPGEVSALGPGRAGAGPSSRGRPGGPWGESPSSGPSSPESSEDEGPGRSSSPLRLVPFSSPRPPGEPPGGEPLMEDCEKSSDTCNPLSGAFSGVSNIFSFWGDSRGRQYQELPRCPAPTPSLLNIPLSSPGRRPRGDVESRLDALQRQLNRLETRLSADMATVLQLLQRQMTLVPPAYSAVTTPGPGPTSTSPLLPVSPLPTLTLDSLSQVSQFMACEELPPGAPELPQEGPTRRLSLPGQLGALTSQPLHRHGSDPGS
row,Structure (SMILES),"hERG current change (%, negative = inhibition) at 10uM [%]"
1,CS(=O)(=O)Nc1cccc(C(=O)CC2(O)C(=O)Nc3ccccc32)c1 (stereo not shown),8.15
2,O=C(NCCc1ccc(Cl)cc1)c1nnc(Cc2ccc(Cl)cc2)o1,10.1
3,CCS(=O)(=O)c1ccc(O)c(NC(=O)COc2ccc(Br)cc2)c1,-3.73
4,CCOP(=O)(OCC)C(NC(=O)c1ccc(OC)c(OC)c1)c1ccccc1 (stereo not shown),9.71
5,Cn1c(SCCCC(=O)c2ccccc2)nnc1-c1ccncc1,-42.9
6,Cc1cc(N2CCCC2)nc2ccccc12,-41.2
7,Cn1c(SCC(=O)c2ccccc2)nnc1-c1cnccn1,6.47
8,O=C(Nc1ccc(N2CCOCC2)c(Cl)c1)c1cccc(F)c1,-21.2
9,O=C(CSc1nnc(NC(=O)c2ccccc2F)s1)NC1CC1,19.2
10,CC(C)N(Cc1ccccc1)C(=S)Nc1ccc(OC(F)F)cc1,-56.7
11,COc1ccccc1-n1nnnc1SCc1cc2c(cc1Br)OCO2,-9.95
12,O=C(NCCc1c[nH]c2ccccc12)C1Cc2ccccc2CN1C(=O)c1ccco1 (stereo not shown),-71.6
13,Cc1ccc(C(=O)Nc2nnc(S(=O)(=O)N3CCC(C)CC3)s2)cc1,21.8
14,Cn1c(=NC(=O)C2=NNC(=O)CC2)sc2ccccc21,15.2
15,CC(C)C[C@@H](CSc1ccc(Br)cc1)N1CCN(CCc2ccccc2)CCC1=O,-70.6
16,CCn1c(COc2ccccc2)nnc1SCc1ccc(C#N)cc1,-54.1
17,COC(=O)c1cc(C(=O)N2CCN(c3ncccn3)CC2)cc([N+](=O)[O-])c1,-5.19
18,O=C(COc1ccccc1)NCC(=O)Nc1ccncc1,1.26
19,CCC(C)n1c(SCC(=O)Nc2cc(C(C)(C)C)nn2-c2ccccc2)nc2ccccc2c1=O (stereo not shown),3.57
20,Cc1ccc2nc(N(CCCN(C)C)C(=O)c3ccco3)sc2c1.Cl,-65.4
21,O=c1[nH]c(N2CCN(c3ccccc3)CC2)nc2c1CCCC2,2.28
22,Cc1sc2ncnc(N3CCN(CCOc4ccc(Cl)cc4)CC3)c2c1C,-9.02

row,Structure (SMILES),"hERG current change (%, negative = inhibition) at 10uM [%]"
1,C=CCn1c(SCC(=O)Nc2ccc(C(=O)O)cc2)nnc1-c1cccnc1,34.6
2,O=C(CCn1cncn1)N1CCCC(N2CCN(c3cccc(C(F)(F)F)c3)CC2)C1 (stereo not shown),-35.8
3,COc1ccc(S(=O)(=O)N2CCN(C(=O)[C@H](Cc3ccccc3)NC(=O)c3ccco3)CC2)cc1,-28.6
4,O=C(COc1ccc(Cl)cc1)Nc1ccc(NC(=O)c2ccco2)cc1,13.4
5,COc1ccc(COC(=O)c2cc([N+](=O)[O-])ccc2N2CCOCC2)cc1F,-62.5
6,CCOC(=O)c1c(-c2ccccc2Cl)csc1NC(=O)CSc1nc(C)cc(=O)[nH]1,4.37
7,O=C(O)c1cc(-c2cccs2)nn1-c1cccc(Cl)c1,17.8
8,COc1ccccc1C(=O)NCCC(=O)Nc1nc2ccccc2[nH]1,-12.6
9,O=C(CCc1ccccc1)Nc1ccc(NC(=O)C2CCCCC2)nc1,7.57
10,O=C(COc1ccc(Br)cc1)Nc1ccc(CN2CCOCC2)cc1,-40.6
11,CCn1nnnc1SCC(=O)N1c2ccccc2CCc2ccccc21,2.92
12,Cc1nn(-c2ccccc2)c2[nH]c(=O)c(CNCc3ccc4c(c3)OCO4)cc12,-28.7
13,O=C(CNC(=O)c1cc2c(n(-c3ccccc3)c1=O)CCCC2=O)c1ccccc1,-38.5
14,Cc1ccccc1CSCCNC(=O)CCSc1ccccc1,2.74
15,COc1cc(C(=O)NC2CC(C)(C)Cc3c2cnn3-c2ccccc2)cc(OC)c1OC (stereo not shown),8.92
16,COc1cc2c(cc1OC)CN(CC(O)c1ccccc1)CC2 (stereo not shown),14.4
17,COCCNC(=O)CSCc1c(F)cccc1Cl,3.73
18,CN1CCN(C(=O)/C=C/c2ccccc2)CC1,4.5
19,COc1cc(NC(=O)c2ccc(Br)o2)ccc1NC(=O)c1ccccc1Cl,-22.4
20,O=C(N/C(=C\c1ccccc1)C(=O)N1CCOCC1)c1ccco1,17.1
21,CN1CCN(c2ccc(S(=O)(=O)N3CCCCC3)cc2NC(=O)/C=C/c2ccc(OC(F)F)cc2)CC1,-39.2
22,Cc1cccc(N2C(=O)CC(N(O)c3ccccc3)C2=O)c1 (stereo not shown),9.2

row,Structure (SMILES),"hERG current change (%, negative = inhibition) at 10uM [%]"
1,COC(=O)c1ccc(N=Cc2c(C(F)(F)F)[nH][nH]c2=O)cc1,27.2
2,CSc1cccc(CN2CCC(Oc3cccc(C(=O)N4CCCC4)c3)CC2)c1,-44.4
3,CN1C(=O)C(=Cc2coc3ccccc3c2=O)C(=O)N(C)C1=O,2.32
4,CC(C)(C)OC(=O)N1CCN(c2ccc([N+](=O)[O-])cc2)CC1,-73.3
5,CCO[C@@H]1OC(C(=O)O)=C[C@H](c2cn(C(C)=O)c3ccccc23)[C@H]1CCCO,13.7
6,Cl.c1ccc(COc2ccccc2CNC23CC4CC(CC(C4)C2)C3)cc1,-83.6
7,CCC(C)c1ccc(OCC(=O)O)cc1 (stereo not shown),11.5
8,N/C(=N\OC(=O)/C=C/c1ccc(Br)cc1)c1ccccn1,-6.37
9,Cc1ccc(NC(=O)C(=O)NNC(=O)c2ccccc2C)cc1Cl,-5.32
10,CCc1c(C)nc2ncnn2c1N1CCC(C(=O)N2CCN(c3ccc(F)cc3)CC2)CC1,-67.9
11,CCN(CC)S(=O)(=O)c1ccc2c(c1)nc(SCc1nc3ccsc3c(=O)[nH]1)n2CC,-30.8
12,COc1cccc(CNC(=O)CN(C)S(=O)(=O)c2ccc3c(c2)n(C)c(=O)c(=O)n3C)c1,10.3
13,Cc1ccc(-c2nc(N)c3c(-c4ccc(C)cc4)nn(C(C)(C)C)c3n2)cc1,-1.71
14,C=CCc1cc(Cl)ccc1OCCOCCN(C)C.O=C(O)C(=O)O,-51.5
15,CCC(CC)CN1C(Nc2ccccc2)=NC[C@@H]1CC(C)C,-58.2
16,C=CCn1c(O)c(N=NC(=O)CNC(=O)/C=C/c2ccco2)c2ccccc21,-58.2
17,CCOc1ccc(C(=O)Nc2ccc(N3CCN(C(C)=O)CC3)cc2)cc1[N+](=O)[O-],-45.5
18,CC1=C(C(=O)OCc2ccccc2)C(c2ccc(Cl)cc2Cl)NC(=O)N1CCCCCC(=O)O (stereo not shown),-16.2
19,CCCc1cc(Nc2cccc(OCC)c2)n2ncnc2n1,-68
20,Cc1ccccc1C(=O)c1cccn1CC(=O)NCC(C)c1ccccc1 (stereo not shown),-20.3
21,Cn1c(SCC(N)=O)nnc1-c1ccc(S(=O)(=O)N2CCCC2)cc1,4.87
22,O=C(O)CN1CCc2ccccc2C1,21.3

row,Structure (SMILES),"hERG current change (%, negative = inhibition) at 10uM [%]"
1,C=CCN(C(=O)C1=NN(C2CCS(=O)(=O)C2)C(=O)CC1)c1nc(-c2ccc([N+](=O)[O-])cc2)cs1 (stereo not shown),-63.5
2,Cc1ccc(CCNC(=O)C2CCN(S(=O)(=O)c3ccc4c(c3)NC(=O)C(C)S4)CC2)cc1 (stereo not shown),-2.94
3,CCCNC(=O)c1onc(CSc2ccc(Cl)cc2)c1C(=O)NCCOC,-19.7
4,COc1ccc(-c2nc(Cn3c(SCc4ccccc4F)nc4ccncc43)c(C)o2)cc1,4.5
5,Cc1ccccc1C(=O)N1CCC(C(=O)Nc2cccc(F)c2)CC1,-3.49
6,O=C(CNC(=S)N(CCCN1CCOCC1)Cc1cccs1)NC1CCCCC1,-31.2
7,CCCCn1c(N2CCC(Cc3ccccc3)CC2)nc2c1c(=O)[nH]c(=O)n2C,-49.4
8,O=C1NC(Cc2c[nH]c3ccccc23)C(=O)N1CCOc1ccccc1 (stereo not shown),-22.7
9,Cc1ccc(NC(=O)Nc2ccccc2)c(Br)c1,-1.55
10,O=C(O)C(Cc1ccccc1)N1C(=O)c2c(Cl)c(Cl)c(Cl)c(Cl)c2C1=O (stereo not shown),3
11,Cc1cc(C)n(-c2ccc(C(=O)N3CCN(S(=O)(=O)c4ccc(Cl)cc4)CC3)cc2)n1,-25.8
12,Cc1ccc(CNC(=O)CCN2C(=O)[C@@H]3Cc4ccccc4CN3C2=O)cc1,-40.5
13,CCCCCCCOC(=O)c1nc(Cl)c(Cl)c(N)c1Cl,-4.56
14,c1cc2c(cc1C1CCCCC1)c1c3n2CCN=C3CCC1,-33.9
15,COc1ccc(NC(=O)CSc2nnc(-c3ccccn3)n2N)cc1Cl,-2.27
16,CC(=O)Nc1ccc(S(=O)(=O)N2CCN(c3ccccn3)CC2)cc1,-3.36
17,Cc1ccc(OCC(=O)Nc2ccc(N3CCN(S(C)(=O)=O)CC3)cc2)cc1,17.4
18,C[C@]12CC[C@@H]3c4ccc(O)cc4C(=O)C[C@H]3[C@@H]1CC[C@@H]2O,-52.7
19,COc1cc(NC(=O)COC(=O)c2ccccc2SCC(=O)N2CCCC2)cc(OC)c1,-25.7

# Reference: PMC4336329 (PLoS ONE, 2015)
